Measured values published in PubChem BioAssay (NCATS).
Values joined by “and” are separate entries in the source; they are usually repeats but may differ in a detail not shown here. Equal values may be shown once. Inconclusive results are not listed. Active and inactive are the calls of the source. Unless noted, calls come from the whole dose curve.

Key:
[1] = biological target: Bile acid receptor (Homo sapiens) (UniProt Q96RI1); assay: qHTS assay for small molecule antagonists of farnesoid X receptor signaling (AID 588526); note: % is set by controls: 0 for no effect and ±100 for the full control effect
Outline: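 Beta-lactamase reporter antagonist mode: HEK293T FXR-UAS-bla cells, titrated compound, CDCA stimulation, 16 h 37 C, CCF4 dye 2 h RT. Data normalized to CDCA 50 uM and DMSO; Hill-fit IC50.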

[2] = biological target: Glucocorticoid receptor (Homo sapiens) (UniProt P04150); assay: qHTS assay for small molecule antagonists of glucocorticoid receptor signaling (AID 588533; active = well fitted inhibition curve with a large enough effect in the signal ratio, with a control signal flat, not every such curve was filed as active; the % refers to the signal ratio;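 note: cells stimulated with 2 nM dexamethasone as agonist; % is set by controls: 0 for no effect and ±100 for the full control effect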)
Outline: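 Antagonist-mode qHTS: compound titrations added to GRE-bla HeLa cells, then dexamethasone 2 nM final; 18 h, 37 C. CCF4 FRET fluorescence normalized to dexamethasone and DMSO; IC50 from Hill fit.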

[3] = biological target: Vitamin D3 receptor (Homo sapiens) (UniProt P11473); assay: qHTS assay for small molecule antagonists of vitamin D receptor signaling (AID 588541);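 note: receptor activated by calcitriol during compound treatment; series mostly up to about 77 µM; % is set by controls: 0 for no effect and ±100 for the full control effect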
Outline: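 Antagonist-mode beta-lactamase reporter assay: HEK293T VDR-UAS-bla cells were exposed to titrated compound alongside 1-alpha,25-dihydroxyvitamin D3 at 3 nM final for 16 h. Values were normalized to the 50 nM agonist control and DMSO basal, with IC50 and efficacy from Hill equation fits.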

[4] = biological target: Vitamin D3 receptor (Homo sapiens) (UniProt P11473); assay: qHTS assay for small molecule agonists of vitamin D receptor signaling (AID 588543);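 note: 0% = DMSO basal and 100% = reference agonist control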
Outline: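 qHTS in agonist mode: compound titrations stimulate a VDR-driven β-lactamase reporter in HEK293T cells over 16 h at 37 °C. Response normalized to 50 nM 1α,25-dihydroxyvitamin D3 = 100%, DMSO = 0%; Hill fitting gives EC50 and maximal response.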

[5] = biological target: Retinoic acid receptor RXR-alpha (Homo sapiens) (UniProt P19793); assay: qHTS assay for small molecule agonists of retinoid X receptor alpha signaling (AID 588544);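 note: 0% = DMSO basal wells and 100% = reference agonist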
[6] = qHTS assay for small molecule agonists of the antioxidant response element (ARE) signaling pathway (AID 651741; active = well fitted activation curve with a large enough effect in the signal ratio; the % refers to the signal ratio; note: % of control where 0% means no effect)
Outline: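 Seeding 2,000 ARE-bla HepG2 cells per well preceded a 5 h incubation at 37 C/5% CO2 and a 16 h compound exposure at 37 C. Beta-lactamase reporter activity was then quantified by fluorescence after 2 h with LiveBLAzer B/G FRET substrate.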

[7] = biological target: Peroxisome proliferator-activated receptor gamma (Homo sapiens) (UniProt P37231); assay: qHTS assay for small molecule antagonists of peroxisome proliferator-activated receptor gamma signaling (AID 588537; active = well fitted inhibition curve with a large enough effect in the signal ratio, with a control signal flat, not every such curve was filed as active; the % refers to the signal ratio;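 note: reporter cells co-stimulated with 50 nM rosiglitazone agonist during compound treatment; % of control where 0% means no effect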)
Outline: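 Inhibitors of agonist-stimulated UAS-bla reporter activity were sought in HEK293 cells; rosiglitazone (50 nM) defined full signal and DMSO baseline. Curves fitted to Hill model gave IC50 and efficacy.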

[8] = qHTS assay for small molecule activators of the nuclear factor-kappa B (NF-kB) signaling pathway (AID 651749; active = well fitted activation curve with a large enough effect in the signal ratio; the % refers to the signal ratio; note: series mostly up to about 77 µM; % of control where 0% means no effect); settings: NF-kB-bla ME-180 cells, beta-lactamase FRET ratio, 16 h; activation: active compounds read high
Outline: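 Stably transfected ME-180 line; NF-kB response element upstream of beta-lactamase. Treatment: compound or DMSO, 16 hr. Detection: fluorescent FRET substrate.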

[9] = biological target: Androgen receptor (Homo sapiens) (UniProt P10275); assay: qHTS assay for small molecule antagonists of androgen receptor signaling (AID 588516; active = well fitted curve in the direction sought with a large enough effect in the signal ratio, with a control signal flat, not every such curve was filed as active; the % refers to the signal ratio; note: % is set by controls: 0 for no effect and ±100 for the full control effect)
Outline: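 Antagonist-mode qHTS: inhibition of R1881 (10 nM)-driven beta-lactamase expression in GripTite HEK 293 cells is measured after 16 h; values are Hill-derived IC50s normalized between R1881 and DMSO wells.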

[10] = biological target: Androgen receptor (Homo sapiens) (UniProt P10275); assay: qHTS assay for small molecule agonists of androgen receptor signaling (AID 588515; active = well fitted curve in the direction sought with a large enough effect in the signal ratio, with a control signal flat; the % refers to the signal ratio; note: % is set by controls: 0 for no effect and ±100 for the full control effect); settings: AR-UAS-bla HEK293, beta-lactamase ratio, agonist 16 h; activation: active compounds read high
Outline: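 EC50 and efficacy came from Hill fits of titrations (up to 92 uM) normalized to 30 nM R1881 as 100% and DMSO as 0%. Compound exposure was 16 h at 37 C on AR-UAS-bla HEK293 cells, with a 405/460/530 nm CCF4 fluorescence read.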

Sequence of Vitamin D3 receptor (Homo sapiens) (P11473 whole entry, looked up): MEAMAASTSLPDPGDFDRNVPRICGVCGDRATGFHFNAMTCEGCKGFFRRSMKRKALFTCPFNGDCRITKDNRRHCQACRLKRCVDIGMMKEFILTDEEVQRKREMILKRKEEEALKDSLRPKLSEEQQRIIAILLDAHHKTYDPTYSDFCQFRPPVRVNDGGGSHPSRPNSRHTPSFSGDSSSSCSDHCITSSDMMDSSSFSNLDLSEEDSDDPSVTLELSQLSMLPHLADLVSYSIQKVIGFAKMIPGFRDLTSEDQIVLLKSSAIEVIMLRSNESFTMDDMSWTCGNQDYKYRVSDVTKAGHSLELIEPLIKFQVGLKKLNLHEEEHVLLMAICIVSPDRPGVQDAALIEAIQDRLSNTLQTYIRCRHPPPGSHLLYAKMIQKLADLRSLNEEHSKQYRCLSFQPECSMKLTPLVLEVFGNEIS
Sequence of Peroxisome proliferator-activated receptor gamma (Homo sapiens) (P37231 whole entry, looked up): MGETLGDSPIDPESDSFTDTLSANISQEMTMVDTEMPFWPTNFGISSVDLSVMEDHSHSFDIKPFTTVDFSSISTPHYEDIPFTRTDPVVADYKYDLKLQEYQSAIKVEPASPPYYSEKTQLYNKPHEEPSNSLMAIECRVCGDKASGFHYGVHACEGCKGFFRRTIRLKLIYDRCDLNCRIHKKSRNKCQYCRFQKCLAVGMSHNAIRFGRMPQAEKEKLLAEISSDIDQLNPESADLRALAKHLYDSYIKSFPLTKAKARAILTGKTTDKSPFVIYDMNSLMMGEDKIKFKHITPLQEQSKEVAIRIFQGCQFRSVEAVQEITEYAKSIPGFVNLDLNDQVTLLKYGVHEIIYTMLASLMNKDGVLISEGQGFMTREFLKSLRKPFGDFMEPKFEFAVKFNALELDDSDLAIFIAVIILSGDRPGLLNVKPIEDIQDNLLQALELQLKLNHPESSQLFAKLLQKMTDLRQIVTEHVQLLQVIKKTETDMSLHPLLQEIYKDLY
Sequence of Retinoic acid receptor RXR-alpha (Homo sapiens) (P19793 whole entry, looked up): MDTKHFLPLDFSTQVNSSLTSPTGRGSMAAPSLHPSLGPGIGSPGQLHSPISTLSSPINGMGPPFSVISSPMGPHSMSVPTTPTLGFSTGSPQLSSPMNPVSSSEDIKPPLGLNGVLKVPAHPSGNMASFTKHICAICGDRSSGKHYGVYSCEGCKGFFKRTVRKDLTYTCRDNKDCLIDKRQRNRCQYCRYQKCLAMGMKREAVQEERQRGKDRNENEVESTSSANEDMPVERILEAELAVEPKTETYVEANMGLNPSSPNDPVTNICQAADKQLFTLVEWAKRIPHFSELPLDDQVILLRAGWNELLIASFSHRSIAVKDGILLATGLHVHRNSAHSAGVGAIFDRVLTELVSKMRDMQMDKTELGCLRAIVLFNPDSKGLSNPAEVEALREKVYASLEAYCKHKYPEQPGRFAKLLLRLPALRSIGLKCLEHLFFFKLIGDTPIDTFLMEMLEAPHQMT
Sequence of Androgen receptor (Homo sapiens) (P10275 whole entry, looked up): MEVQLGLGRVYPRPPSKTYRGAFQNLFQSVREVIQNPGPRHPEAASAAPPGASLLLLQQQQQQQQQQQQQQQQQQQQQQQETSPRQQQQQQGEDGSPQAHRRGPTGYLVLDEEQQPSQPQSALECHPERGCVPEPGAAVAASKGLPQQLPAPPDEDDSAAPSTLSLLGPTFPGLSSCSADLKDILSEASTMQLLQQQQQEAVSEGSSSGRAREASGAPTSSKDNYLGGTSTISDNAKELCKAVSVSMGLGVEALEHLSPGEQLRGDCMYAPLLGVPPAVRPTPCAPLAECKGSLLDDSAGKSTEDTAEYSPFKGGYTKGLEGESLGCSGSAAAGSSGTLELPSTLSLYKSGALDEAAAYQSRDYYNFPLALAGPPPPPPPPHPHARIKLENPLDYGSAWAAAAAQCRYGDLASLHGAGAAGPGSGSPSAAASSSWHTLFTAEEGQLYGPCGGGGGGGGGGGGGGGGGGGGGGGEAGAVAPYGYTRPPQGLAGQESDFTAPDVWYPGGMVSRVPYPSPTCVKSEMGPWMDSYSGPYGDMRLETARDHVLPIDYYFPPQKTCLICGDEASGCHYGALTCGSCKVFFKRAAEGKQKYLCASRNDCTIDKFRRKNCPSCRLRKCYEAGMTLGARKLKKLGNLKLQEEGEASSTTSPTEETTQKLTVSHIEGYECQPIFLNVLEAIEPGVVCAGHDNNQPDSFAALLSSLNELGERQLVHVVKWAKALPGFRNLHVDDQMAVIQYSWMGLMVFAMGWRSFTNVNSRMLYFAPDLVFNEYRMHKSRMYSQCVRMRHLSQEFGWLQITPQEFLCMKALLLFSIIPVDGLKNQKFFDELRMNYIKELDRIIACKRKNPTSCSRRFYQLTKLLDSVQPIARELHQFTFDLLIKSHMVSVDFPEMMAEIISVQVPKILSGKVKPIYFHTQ
Sequence of Glucocorticoid receptor (Homo sapiens) (P04150 whole entry, looked up): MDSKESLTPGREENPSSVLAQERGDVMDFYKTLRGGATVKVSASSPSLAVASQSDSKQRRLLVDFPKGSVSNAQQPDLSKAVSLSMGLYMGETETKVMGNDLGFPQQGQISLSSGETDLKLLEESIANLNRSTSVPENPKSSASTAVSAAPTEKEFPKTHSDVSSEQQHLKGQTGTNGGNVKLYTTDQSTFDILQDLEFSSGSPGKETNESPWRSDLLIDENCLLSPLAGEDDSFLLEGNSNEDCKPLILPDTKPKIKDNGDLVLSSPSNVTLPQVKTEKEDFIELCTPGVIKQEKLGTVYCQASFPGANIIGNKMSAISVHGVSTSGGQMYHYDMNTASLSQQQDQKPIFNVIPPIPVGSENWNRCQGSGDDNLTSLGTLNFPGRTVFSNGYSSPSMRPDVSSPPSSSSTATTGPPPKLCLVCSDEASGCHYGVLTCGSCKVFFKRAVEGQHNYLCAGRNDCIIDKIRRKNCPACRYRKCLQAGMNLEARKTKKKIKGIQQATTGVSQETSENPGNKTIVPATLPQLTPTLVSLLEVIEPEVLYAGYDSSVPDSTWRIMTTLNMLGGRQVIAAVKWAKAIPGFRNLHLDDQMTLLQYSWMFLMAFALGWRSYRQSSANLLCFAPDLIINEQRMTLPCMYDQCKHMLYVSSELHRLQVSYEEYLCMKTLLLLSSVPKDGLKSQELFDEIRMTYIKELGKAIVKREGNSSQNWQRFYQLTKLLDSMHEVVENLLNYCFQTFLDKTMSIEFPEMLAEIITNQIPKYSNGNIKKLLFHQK
Sequence of Bile acid receptor (Homo sapiens) (Q96RI1 whole entry, looked up): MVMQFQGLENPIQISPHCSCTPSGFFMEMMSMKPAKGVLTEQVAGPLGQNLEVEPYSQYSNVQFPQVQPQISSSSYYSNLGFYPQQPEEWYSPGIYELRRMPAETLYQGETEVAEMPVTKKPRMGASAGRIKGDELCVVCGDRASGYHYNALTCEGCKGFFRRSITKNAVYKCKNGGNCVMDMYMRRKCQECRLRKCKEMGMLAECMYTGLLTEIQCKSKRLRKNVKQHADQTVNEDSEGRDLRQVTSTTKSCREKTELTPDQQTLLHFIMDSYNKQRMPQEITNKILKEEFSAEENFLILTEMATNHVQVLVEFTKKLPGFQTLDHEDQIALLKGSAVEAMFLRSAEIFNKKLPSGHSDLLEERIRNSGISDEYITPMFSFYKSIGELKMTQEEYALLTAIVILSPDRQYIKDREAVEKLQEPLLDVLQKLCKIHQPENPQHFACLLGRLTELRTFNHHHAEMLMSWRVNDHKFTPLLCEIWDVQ

CC(C)c1ccc(C(C)C)cc1
inactive: Potency [1] | Potency [2] | Potency [3] | outcome [4] | Potency [5] | Potency [6]

CCCCNS(=O)(=O)c1ccccc1
inactive: Potency [1] | Potency [7] | activation [8] 0.692%

CCCCOC(=O)/C=C\C(=O)OCCCC
inactive: Potency [1] | Potency [3] | Potency [5]

C/C=C/C=C/CCCCCCCO
inactive: Potency [1] | Potency [2] | Potency [3] | outcome [4] | Potency [5] | Potency [6] | activation [8] -0.666%

CC1=CC2C3CC(C=C3C)C2C1 (configuration not stated)
inactive: Potency [2] | Potency [7] | Potency [3] | outcome [4] | Potency [5] | Potency [6] | activation [8] -0.782%

CNc1nc(=O)n(C2CCC(O)CC2)c(=O)n1C (configuration not stated)
inactive: outcome [9] | Potency [1] | Potency [2] | Potency [7] | Potency [5]

OC1CCC(C2CCCCC2)CC1 (configuration not stated)
inactive: Potency [1] | Potency [2] | Potency [7] | Potency [3] | outcome [4] | Potency [5] | Potency [6]

CC/C=C\CCOC(=O)c1ccccc1O
inactive: Potency [2] | Potency [7] | Potency [3] | outcome [4] | Potency [5] | Potency [6] | activation [8] -0.397%

C[N+](C)(C)CC(O)CCl (configuration not stated)
inactive: Potency [2] | Potency [7] | Potency [3] | outcome [4] | Potency [5] | activation [8] -1.69%

c1ccc2c(c1)Cc1ccccc1-2
inactive: Potency [1] | Potency [3] | Potency [5] | activation [8] -1.09%

OCC(CO)(CO)COCC(CO)(CO)CO
inactive: Potency [1] | Potency [7] | Potency [3] | outcome [4] | Potency [5] | Potency [6] | activation [8] -2.64%

c1ccc(-c2ccc(-c3ccccc3)cc2)cc1
inactive: Potency [2] | Potency [7] | Potency [3] | outcome [4]

CCCCCCCCCCO
inactive: Potency [1] | Potency [2] | Potency [7] | Potency [3] | outcome [4] | Potency [5] | Potency [6] | activation [8] -0.272% and -0.916%

CC(C)OB(OC(C)C)OC(C)C
inactive: Potency [2] | Potency [7] | Potency [3] | outcome [4] | Potency [5] | Potency [6] | activation [8] 1.02%

C/C(=C\C(C)CC(C)CC(C)C)C1CC(=O)OC1=O (configuration not stated)
inactive: Potency [3] | outcome [4]

COC(=O)c1ccc(C(=O)OC)cc1
inactive: Potency [7] | Potency [3] | outcome [4] | Potency [5] | Potency [6] | activation [8] -0.624%

Brc1ccc(Br)c(Br)c1
inactive: Potency [7] | Potency [3] | outcome [4] | Potency [5] | Potency [6] | activation [8] -0.374%

Cc1ccc(Cl)cc1Cl
inactive: Potency [3] | outcome [4] | Potency [6] | activation [8] -1.58%

C=C(C)C(=O)OCCC[Si](OC)(OC)OC
inactive: Potency [2] | Potency [7] | Potency [5] | Potency [6] | activation [8] -3.72%

CCCCCCCCCCCCCCCCN(C)C
inactive: activation [10] 8.77% | outcome [9] | Potency [2] | Potency [5] | Potency [6]

C[Si]1(C)N[Si](C)(C)N[Si](C)(C)N1
inactive: Potency [7] | Potency [5] | Potency [6] | activation [8] -2.89%

O=S(=O)(O)c1cc(S(=O)(=O)O)c2c(N=Nc3ccccc3)c(O)ccc2c1
inactive: Potency [1] | Potency [2] | Potency [3] | Potency [5] | Potency [6] | activation [8] 1.12%

CC(=O)OC1CCC(C(C)(C)C)CC1 (configuration not stated)
inactive: activation [10] 3% | outcome [9] | Potency [3] | outcome [4] | Potency [5] | Potency [6]

O=C(O)c1cccc(C(=O)O)c1
inactive: Potency [2] | Potency [7] | Potency [6]

CC(C)(C)c1ccc(O)c(C(C)(C)C)c1
inactive: Potency [1] | Potency [2] | Potency [7] | Potency [3] | activation [8] -1.75%

CC1(C)C(C=C(Cl)Cl)[C@H]1C(=O)OCc1cccc(Oc2ccccc2)c1 (some centres not stated)
inactive: activation [10] -0.893% | outcome [9] | Potency [3]

O=C(Cl)c1cc(Cl)cc(Cl)c1
inactive: Potency [7] | Potency [5] | activation [8] -1.64%

C[Si](C)(C)N[Si](C)(C)C
inactive: Potency [2] | Potency [7] | outcome [4]

CC1(C)C(=O)N(Cl)C(=O)N1Cl
inactive: Potency [2] | Potency [7] | outcome [4] | Potency [5] | Potency [6]

CCCCCCCCC(=O)O
inactive: Potency [5]

O=[N+]([O-])C(CO)(CO)CO
inactive: Potency [3] | outcome [4] | Potency [5] | activation [8] 0.34%

CCOC(=O)CC(O)(CC(=O)OCC)C(=O)OCC
inactive: Potency [2] | Potency [3] | outcome [4] | Potency [5] | Potency [6] | activation [8] -1.34%

CC(C)(C)C1CCC(O)CC1 (configuration not stated)
inactive: Potency [7] | Potency [3] | outcome [4] | Potency [6] | activation [8] 0.471%

CN(C)C(=O)Nc1ccccc1
inactive: Potency [7] | outcome [4] | Potency [5] | activation [8] -1.78%

CCOC(=O)COc1cc(-n2ncc(C(F)(F)F)c(C)c2=O)c(F)cc1Cl
inactive: activation [10] -1.68% | Potency [7] | Potency [3] | outcome [4] | Potency [5]

CCCCCCCCCCCCCCO
inactive: Potency [3] | outcome [4] | Potency [5] | Potency [6]

CC(=O)OC(C)(C)C1CC=C(C)CC1 (configuration not stated)
inactive: Potency [7] | Potency [3] | outcome [4] | Potency [6]

c1ccc2cc3c(ccc4ccccc43)cc2c1
inactive: Potency [1] | Potency [5]

Fc1ccc(Br)cc1
inactive: Potency [2] | Potency [7] | Potency [3] | outcome [4] | Potency [5]
